Records with an inconclusive call do not appear. Active and inactive are the calls of the source. Calls follow the shape of the dose curve; as a rule, active = well fitted curve in the direction sought with a large enough effect; inconclusive = small, poorly fitted or top-dose-only effect, or another doubt; inactive = no such curve, though single readings can be large; an effect the other way counts as inactive or inconclusive.
Columns and labels:
[1] = P-glycoprotein substrates identified in KB-8-5-11 adenocarcinoma cell line, qHTS therapeutic library screen (AID 1346987); conditions: outcome: dose series up to 44.5 µM; also: series mostly up to about 44 µM; nearly all actives have a fitted effect of over 65% in size
How it was run: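 KB-8-5-11: colchicine-selected sub-line of KB-3-1 over-expressing P-gp; assay medium lacked colchicine. 72 h drug exposure at 37 degree C, CellTiter-Glo.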

[2] = NS1 protein of Zika virus - qHTS assay to identify small molecule inhibitors in human HEK 293 cells (AID 1347053); also: series mostly up to about 46 µM; nearly all actives have a fitted effect of over 55% in size
How it was run: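 HEK 293 cells, seeded 20 h at 37 C, were pretreated with compound 1 h, then infected with ZIKV MR766 (MOI = 0.5) for 24 h. NS1 was read by TR-FRET with two anti-NS1 antibodies, normalized to uninfected and infected wells.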

[3] = qHTS of pediatric cancer cell lines to identify multiple opportunities for drug repurposing: Primary screen for TC32 cells (AID 1347089); also: nearly all actives have a fitted effect of over 60% in size
How it was run: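 Luminescent CellTiter-Glo read-out of metabolically active TC32 cells after 48 h compound exposure. Primary: MIPE 11-point, 0.78 nM–46 µM; NPC 8-point, 0.59 nM–46 µM. Confirmatory: 11-point dilutions.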

[4] = qHTS of pediatric cancer cell lines to identify multiple opportunities for drug repurposing: Primary screen for DAOY cells (AID 1347090); also: series mostly up to about 46 µM; nearly all actives have a fitted effect of over 55% in size
How it was run: (§1)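 Cell viability, CellTiter-Glo luminescence; 500-1,000 cells/well, 8- or 11-point titration, 48 h compound exposure at 37 degrees C, 5% CO2. Controls: DMSO neutral, bortezomib 2.3 µM final as positive.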

[5] = qHTS of pediatric cancer cell lines to identify multiple opportunities for drug repurposing: Primary screen for SJ-GBM2 cells (AID 1347091)
How it was run: as §1

[6] = qHTS of pediatric cancer cell lines to identify multiple opportunities for drug repurposing: Primary screen for A673 cells (AID 1347092); also: nearly all actives have a fitted effect of over 45% in size
How it was run: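 A673 cells (500-1,000 cells/well in growth media) were pre-incubated 5 h at 37 degrees C, then exposed to compounds for 48 h. Viability was read as CellTiter-Glo luminescence; concentration-response curves came directly from the primary screen.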

[7] = qHTS of pediatric cancer cell lines to identify multiple opportunities for drug repurposing: Primary screen for SK-N-MC cells (AID 1347093); also: series mostly up to about 46 µM
How it was run: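 Metabolically active cells were quantified by ATP-dependent luminescence (CellTiter-Glo, 15 min at room temperature) following 48 h treatment. Cells had been plated at 500-1,000 per well and settled for 5 h beforehand.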

[8] = qHTS of pediatric cancer cell lines to identify multiple opportunities for drug repurposing: Primary screen for BT-37 cells (AID 1347094); also: series mostly up to about 57 µM
How it was run: (§2)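 Primary screen of approved and investigational compounds on cells in growth media at 37 degrees C, 5% CO2. MIPE set at 11-point and NPC set at 8-point dilutions; viability scored by ATP-based luminescence at 48 hours.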

[9] = qHTS of pediatric cancer cell lines to identify multiple opportunities for drug repurposing: Primary screen for NB-EBc1 cells (AID 1347095)
How it was run: as §2

[10] = qHTS of pediatric cancer cell lines to identify multiple opportunities for drug repurposing: Primary screen for U-2 OS cells (AID 1347096); also: nearly all actives have a fitted effect of over 50% in size
How it was run: (§3)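 Cells (500-1,000/well) rested 5 h, then received compounds for 48 h; metabolically active cells were measured by CellTiter-Glo luminescence. Final concentrations spanned up to 46 µM (MIPE, 11-point) or 0.59 nM-46 µM (NPC, 8-point) in primary screens, 11-point in follow-ups.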

[11] = qHTS of pediatric cancer cell lines to identify multiple opportunities for drug repurposing: Primary screen for Saos-2 cells (AID 1347097); also: nearly all actives have a fitted effect of over 40% in size
How it was run: as §2

[12] = qHTS of pediatric cancer cell lines to identify multiple opportunities for drug repurposing: Primary screen for SK-N-SH cells (AID 1347098); also: nearly all actives have a fitted effect of over 65% in size
How it was run: as §3

[13] = qHTS of pediatric cancer cell lines to identify multiple opportunities for drug repurposing: Primary screen for NB1643 cells (AID 1347099); also: nearly all actives have a fitted effect of over 50% in size
How it was run: as §2

[14] = qHTS of pediatric cancer cell lines to identify multiple opportunities for drug repurposing: Primary screen for LAN-5 cells (AID 1347100)
How it was run: as §3

[15] = qHTS of pediatric cancer cell lines to identify multiple opportunities for drug repurposing: Primary screen for BT-12 cells (AID 1347101); also: nearly all actives have a fitted effect of over 25% in size
How it was run: as §3

[16] = qHTS of pediatric cancer cell lines to identify multiple opportunities for drug repurposing: Primary screen for Rh18 cells (AID 1347102); also: nearly all actives have a fitted effect of over 65% in size
How it was run: as §3

[17] = qHTS of pediatric cancer cell lines to identify multiple opportunities for drug repurposing: Primary screen for OHS-50 cells (AID 1347103); also: nearly all actives have a fitted effect of over 40% in size
How it was run: as §3

[18] = qHTS of pediatric cancer cell lines to identify multiple opportunities for drug repurposing: Primary screen for RD cells (AID 1347104); also: nearly all actives have a fitted effect of over 55% in size
How it was run: as §2

[19] = qHTS of pediatric cancer cell lines to identify multiple opportunities for drug repurposing: Primary screen for MG 63 (6-TG R) cells (AID 1347105); also: nearly all actives have a fitted effect of over 50% in size
How it was run: as §2

Measured: Potency

O=C(O)/C=C/c1ccc(Cn2ccnc2)cc1
inactive: all assays above

Cc1ccc(C(C)C)c(O)c1
inactive: all assays above

CCOC(=O)c1cccnc1
inactive: all assays above

O=S1(=O)OC(c2ccc(O)cc2)(c2ccc(O)cc2)c2ccccc21
inactive: all assays above

CC(=O)N(CC(O)CO)c1c(I)c(C(=O)NCC(O)CO)c(I)c(C(=O)NCC(O)CO)c1I (centres undefined)
inactive: all assays above

C[n+]1ccccc1/C=N/O
not listed: [17]
inactive: all other assays above

NNC(=O)CP(=O)(c1ccccc1)c1ccccc1
inactive: all assays above

CC1CCN(CCCC(=O)c2ccc(F)cc2)CC1
not listed: [16]
inactive: all other assays above

Cc1c(I)c(=O)n(-c2ccccc2)n1C
inactive: all assays above

O=C(NCN1CCOCC1)c1cnccn1
inactive: all assays above

CC(CN(C)C)C(C)(O)Cc1ccc(Cl)cc1 (centres undefined)
not listed: [17]
inactive: all other assays above

CC(C)=CCC[C@@](C)(O)[C@H]1CC=C(C)CC1
inactive: all assays above

CC(O)CCCCn1c(=O)c2c(ncn2C)n(C)c1=O (centres undefined)
inactive: all assays above

Reference: PubChem BioAssay (NCATS)
